Screening results (PubChem)
Shown are actives, neighbours in structure and some others; about 2.2% of the full set was active somewhere.
Mito fusion yeast: inhibitors of mitochondrial division or activators of mitochondrial fusion | Potency, µM (highest dose often 46.1 µM), inactives show at the highest dose growth rescue (activation), actives largely listed as activators | AID 485298 | S. cerevisiae fusion-defective mutant growth rescue, CellTiterGlo 48 h | hit rate 0.23% among 320,000; note: % of control where 0% means no effect; nearly all actives have a fitted effect of over 45% in size
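Read-out: ATP-based luminescence (CellTiterGlo, 10 min ambient) reporting growth of fusion-defective ts yeast after 48 hours at 37C on glycerol/ethanol YPEG medium in the presence of compound.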
aSyn yeast inh: rescues yeast growth from alpha-synuclein toxicity. AID 652106. Yeast expressing alpha-synuclein, growth rescue, BacTiter-Glo, 24 h. hit rate 0.14% among 370,000. Potency, µM (highest dose often 46.1 µM), for inactives: at the highest dose growth rescue (activation), actives largely listed as activators; note: % of control where 0% means no effect; nearly all actives have a fitted effect of over 65% in size
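Readout is rescue of growth in alpha-synuclein-expressing yeast, so inhibitors of toxicity appear as activators. Growth after 24 hr at 30 deg C in galactose medium is quantified by luminescence.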
Abeta yeast res: A-beta toxicity reversal in yeast | yeast expressing A-beta42, growth rescue, OD600, 48 h; response scale: 0% DMSO, 100% iron-clioquinol control | AID 1347071 | hit rate 0.063% among 410,000 | Potency, µM (series often up to 46.1 µM), actives largely listed as activators; note: nearly all actives have a fitted effect of over 55% in size
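Yeast growth medium received pinned compounds, then yeast cells expressing toxic A-beta were added; plates incubated at 30 C for 48 hr. Growth read as absorbance at 600 nm, normalized to DMSO and equimolar FeCl3 plus clioquinol controls.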
TDP43 rescue: rescues yeast growth from TDP-43 toxicity; TDP-43 expressing yeast growth rescue, BacTiter-Glo, 24 h; Potency, µM (series often up to 46.1 µM), for the others: at the highest dose growth rescue (activation), most hits filed as activators; hit rate 1.8% among 410,000; AID 652104; note: % of control where 0% means no effect; nearly all actives have a fitted effect of over 50% in size
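Luminescence from BacTiter-Glo reports growth of TDP-43-expressing yeast after 24 hr at 30 deg C with compound. Cells were raffinose-pregrown to mid-log, then seeded in galactose medium at OD600=0.02.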
FUS yeast rescue: rescues growth of FUS-expressing yeast; S. cerevisiae FUS-expressing, growth rescue, OD600, 24 h; Potency, µM (top dose mostly 76.6 µM), most hits filed as activators; hit rate 0.24% among 390,000; AID 1347120;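 note: plate controls were DMSO vehicle for no effect and reference control for full effect; nearly all actives have a fitted effect of over 55% in size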
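FUS-expressing yeast, raffinose-pregrown, induced in 2% galactose minimal medium at OD 0.005; compounds in a dilution series, 24hr at 30C. Growth restoration read as absorbance at 600 nm. CP55940 positive control, DMSO negative.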
* hit, by the source's call; i = inactive; ? = inconclusive; . = not tested or not shown; ! = not confirmed by another sample; [ ] = dose if it differs, or a comment. Calls come from the whole dose curve; as a rule, active = well fitted curve in the direction sought with a large enough effect; inconclusive = small, poorly fitted or top-dose-only effect, or another doubt; inactive = no such curve, though single readings can be large; an effect the other way counts as inactive or inconclusive. Potency is the fitted concentration of half-maximal effect.

SMILES	Mito fusion yeast	aSyn yeast inh	Abeta yeast res	TDP43 rescue	FUS yeast rescue
O=C(NCCc1ccccc1)c1ccc(-c2ccc(F)cc2)o1	-2%	0%	i	20µM*	i
CCOc1ccc(CCNC(=O)c2nn(C)c3c2CSc2ccc(C)cc2-3)cc1OCC	.	.	i	8%	i
O=c1oc2c(CN3CCOCC3)c(O)ccc2cc1-c1ccc(Cl)cc1	.	.	i	13µM*	i
CC(=O)c1c(O)c2ccccc2n(C)c1=O	-3%	6%	i	-70%	i
CC[n+]1ccnc2ccccc21	.	-3%	.	.	.
CCOC(=O)CSc1nnc2n(-c3ccccc3)c(=O)c3c4c(sc3n12)CC(C(C)(C)C)CC4 (configuration not stated)	.	.	i	35µM*	?
CC1(C)CC(NCc2ccccc2)=CC(=S)N1	.	-2%	i	26%	i
Cc1ccc(CCNC(=O)c2cc(-c3ccccc3)n[nH]2)cc1	.	.	i	6%	i
COc1ccccc1C(C[N+](=O)[O-])c1c[nH]c2ccccc12 (configuration not stated)	19%	?	i	20µM*	i
CCc1ccc(-c2cc(C)no2)cc1S(=O)(=O)NCCc1ccccc1	16%	22%	i	13µM*	i
N/C(=N\OC(=O)/C=C/c1ccccc1)c1ccccc1	-4%	-19%	i	18µM*	i
CNS(=O)(=O)c1cccc(C(=O)OCc2csc(-c3ccccc3)n2)c1	25%	0%	i	16µM*	.
Cc1cccc(N=C2NN=C(c3c(C)[nH]c4ccccc34)CS2)c1	1%	-3%	i	2%	11µM*
Clc1ccc(Cl)c2sc(N3CCCC3)nc12	2%	19%	i	7.1µM*	i
COc1ccccc1/C=N/NC(=O)c1cccc(OC(F)(F)C(F)F)c1	0%	-15%	i	-1%	.
COC(=O)Cn1ccc2cc(S(=O)(=O)N3CCCCCC3)ccc21	-2%	11%	i	16µM*!	i
CCOC(=O)c1ccc2[nH]c3c(c2c1)CCCC3	2%	-2%	i	25µM*	i
Cc1c(C2(c3cc(C(C)C)c(O)c(Br)c3C)OS(=O)(=O)c3ccccc32)cc(C(C)C)c(O)c1Br	.	-14%	.	.	.
COc1ccc(C)cc1NC(=O)C(Sc1nnc(-c2ccncc2)n1-c1ccc(Cl)cc1)c1ccccc1 (configuration not stated)	14%	7%	i	-1%	22µM*
CC1=CC(=O)C(C(C)=Nc2ccccc2[N+](=O)[O-])C(=O)O1 (configuration not stated)	.	-1%	i	-46%	i
Cc1ccc2nc(NCc3ccccc3)c(C=NCc3ccccc3)c(=O)n2c1	7.9µM*	1%	i	-11%	i
O=C(C1CCN(S(=O)(=O)N2CCOCC2)CC1)N1CCN(c2ccc(F)cc2)CC1	35µM*	-2%	i	-14%[0.397 µM]	i
CC(=O)Nc1ccc(OCc2cccc([N+](=O)[O-])c2)cc1	-12%	5%	i	?	i
COc1cc(C(C[N+](=O)[O-])c2c(C)[nH]c3ccccc23)ccc1O (configuration not stated)	11%	0%	i	13%	i
C=CCSc1nnc(-c2sc(-c3ccccc3)nc2C)n1C	7%	.	i	16µM*	i
Cc1ccc(C(=O)Nc2cccc(NC(=O)c3ccc(C)o3)n2)o1	-3%	-15%	i	7.9µM*	i
CCOC(=O)C1=CCN(S(=O)(=O)c2ccc(C)cc2)C1c1cccc(C)c1 (configuration not stated)	.	3%	i	0%	i
O=C(NNC(=O)c1csc(-c2cccs2)n1)c1ccc(Cl)cc1	.	17%	i	22µM*	i
Fc1cccc(CSc2ccc3nnc(-c4cccnc4)n3n2)c1	-2%	9%	?	16µM*	i
